We go through 108 sequences from PubChem BioAssay AID1508600 (Functional Genomics Laboratory (NCATS/FGL), 2020).

The whole screen tested about 53,000 sequences, of which about 3,700 (7%) were called active. This is one part of a sample in which actives are shown more often than they occur. A number with no mark means an inactive call.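 The calls were made as follows: active = gene knockdowns whose robust z-score for IL-1 alpha signal is at least 2 or at most -2, so actives lie on both sides; inactive = the rest.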

A short description of this assay: Components of the Cytosolic LPS Sensing Pathway: Gene Identification via Genome-wide siRNA Screen.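 Also: robust z of the log signal after scaling to non-targeting control siRNA wells of the plate.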 To be noted: RAW264.7 macrophages, IL-1a HTRF, actives lie on both sides, screened at 100 nM (by protocol), cells primed 5 h with Pam3CSK4 first. In a few lines: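 Read-out: IL-1a HTRF on supernatant, divided by plate negative-control median ×100, log-transformed and converted to robust z-score. Cells were RAW264.7 given 100 nM siRNA, Pam3CSK4-primed 5 hours, then LipidA-transfected 24 hour.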
(In TR-FRET formats the signal depends on donor and acceptor labels being close together.)
For CGACAAGGAGACCUACAAATT against Itm2b, the z-score is 0.615.

Turning to GCGCAGAACCCAGAUGAAGTT against Necap2, the z-score is 0.836.

Take GGUGCAAUCAGCUUUCCACTT against Olfr1336: the z-score was 2.26 (active). The same measure for GGAGGAUGGAGUCAUAUAUTT against Gm773: -0.41. With CCGUUUACCAACCAAGAAUTT against Tnfrsf17, the z-score was 0.0608. The same measure for GGUCUACUGACUCAAAGUCTT against Mrps33: 2.2 (active).

For CCAAGUAAUUCCUACUACUTT against Olfr1100, the z-score is -0.25. The same measure for GGACUUUCACAGACCACUUTT against Rgma: 0.999.

On to UCGAGUGAAGCAGUCUCCATT against Fam189a1, for which the z-score was -2.13 (active). The same measure for “GUACUUGAAACGAACUGGATT against B4galnt4”: -1.68; for GGUGAUACCUCUGUCCUGGTT against Exosc5: -1.17. To GGACGGUAACAACUACAAUTT against Polg belongs 1.63. To GCAGGAGUAAGAAUGAAUGTT against Luzp1 belongs 0.999; to GGGAGAACACAUCUACUGATT against Slamf6, -1.17; to CCCAUAUCCUAGCUCUCUUTT against Olfr1230, -1.49.

GGCCCAACACCUUUAUCAUTT against Akt1: the z-score is 2.77 (active).

For GGCAAACAAAUGGUUUGUUTT against Zfp324, the z-score is -0.544.

For the sequence GGAUUAAACCUUUUAACCGTT against Emilin3, the z-score was -0.251. With GGAGCUUGUGAACACCUUCTT against Nudc, the z-score is 0.718. Take GGCAAGAAAGAAAGGCCAATT against Rps23: the z-score was 0.00872.

Turning to GGUCACGGAGAAACUAAAGTT against Ppme1, the z-score is 0.703.

In the case of GGCUGCACAAACAUGGUUCTT against Pard6a, the z-score is -0.146. The same measure for GGAAGACAUAAUAAUAGAGTT against Rad17: -1.39; for GCUACAGGGAAGUAUUGAATT against Apc: 2.05 (active). The same measure for CCUGAUUGACGACAGUAAGTT against Mcrs1: 0.519. For the sequence GGAGCUUCUUGACCUCGUGTT against Frmd4a, the z-score is 0.184. Consider CGAUUUCCCAAGUUAUUACTT against Nxf1, for which the z-score is -2.26 (active). To GGACUACAUAAGGAAGGUUTT against Ccdc130 belongs 1.64. To GGGCACACGUACCAACUAUTT against Mib2 belongs -0.458; to CCAAGCAUUCGAGUAUGUUTT against Ctsj, 1.07. The same measure for GGACUUCAACAACUGCUCUTT against Polr1a: 2.28 (active); for GGUUGUGAAUGUAAGUGAGTT against Entpd1: -0.787. Consider GGACAUGGCUUUAUAACCUTT against Dcdc5, for which the z-score is 0.256.

On to GGAAUGGGCAGUAUGAGUUTT against Ocrl, for which the z-score is -1.73. The same measure for GCAAUCAUUUCUUCAUCUATT against Olfr148: 0.255; for GGAGGGACACAGAGAUUACTT against Auh: 5.05 (active); for GGCAAGAUCUUCAAGUGAATT against Eef1g: -0.809.

As to GGAUCUAUAUCCAGUAGAGTT against Mief2, the z-score was 3.38 (active).

Turning to GGCCAAGCAUGUUUUGUCATT against Cep72, the z-score is -0.639. As for GCAUUCGAAAUGAAGAUAATT against Dnajb1, the z-score was -1.75.

Consider CGCAUAAUGGAUGAGAGGATT against Mef2a, for which the z-score is 0.871. The same measure for GGCCUCAUGCAGGAACAUUTT against Polr2d: -2.34 (active). Take GGCCAGAUAGCAAAACAGCTT against Mpst: the z-score was 0.897. To GCAGUACGAAAUGGUAUACTT against Chd6 belongs -1.7; to GGUGACACAGUACAAGAAGTT against Rpl36a, 0.318. Take GUUUCUGGGUGAGCGCGAUTT against Fzd2: the z-score was 2.29 (active). The same measure for CCUAGUGAAUCCUCUCGUATT against Eqtn: 0.178. The same measure for GGGAAGCCUUACUUAUUGGTT against Vmn1r53: 1.25; for GGUUUGUUUUCAGAUGAAGTT against Washc2: 0.155. To GGGCUCUAGCUAAAAACGATT against Med10 belongs 1.23.

GCAGAGGAUAUAAAACAAGTT against Pde2a: the z-score is -0.86. The same measure for CCCUCUCUUUGGAUACACATT against Tenm4: -2.98 (active). The same measure for GGACUCAGAAGAAAUGGACTT against Osbpl6: 0.109.

Consider CCUCUCAAGAAAUCGUGCATT against Trim47, for which the z-score was 0.978.

For the sequence CCUAAAAGACUUUGGAGACTT against Arg2, the z-score was -1.09. As to GCAGGAGUUUAUCAGAGGATT against Prim2, the z-score was -1.64. The same measure for GGUCGACAUUGAAGCUAUUTT against Ralyl: -0.517; for GGAAUAUUCACAGUCCGAGTT against Zfand3: -2.18 (active). The same measure for CGCCAAUUCAUCGUUGACUTT against Ccl3: 0.773; for CCGUUUCUAUCGAGUGAAATT against Celf2: 0.581; for CGUAUAUCGAUGAAGAUGATT against BC016579: -1.12. As for GGUGUUUUCUGUGUAACCATT against Tlx1, the z-score is -0.843. The same measure for GGUACCUGAGGUAGAAAAGTT against Pnma3: -2.5 (active); for GCCAAGAAAGAUCAUUGACTT against Far2: -0.703; for CGGAUACAGGUUCGGGUAATT against Nemp1: 1.06. The same measure for GCAAACGGACACUUGGAAUTT against Hmx1: -0.9; for GGUACAUCUUAGAGGCCAATT against Epo: 2.66 (active). Turning to GGACAUUUUUAUGCACAAUTT against Il1rl2, the z-score is 1.76.

Turning to GGCAUUUGCACAGUUUAUGTT against Upp2, the z-score is -1.42.

Regarding GGAGAGAAGAAAAAGAAGGTT against Rrbp1, the z-score is 0.647. With CCCUGGCUGAGUGCUUUGUTT against Olfr199, the z-score was 0.887. As to “GGAAGCUGUCUUCAAGUCCTT against Phf7”, the z-score was -1.3. To “GGAGAAAGAGCAGAGUCUGTT against Cep250” belongs -2.04 (active); to GGAAAAAUUAGACCGUGAGTT against Pcdhb4, -0.299; to CCUGAAGAGGAUGAUAUGGTT against Fam221a, 0.144. To GCUACAUGAUGUUCAUACUTT against Srpx belongs 0.38; to CCUUGAUCUACAUAGAACCTT against Olfr177, 0.338.

For CCGUUUUUGUGGUUCAGUGTT against Plxdc1, the z-score is 0.0355. To GGAAGAAGUCUGAUACAUCTT against Samd5 belongs 0.572; to GGAUGUACACAGAAGGCCATT against Sucnr1, 3.47 (active); to “GGGAAAAAAAAAAAUCACCTT against Syne3”, -0.254. To GGUGACCUUACCUAAUGUATT against Mettl18 belongs 0.578; to GCUUGAUUGUCAGUUGGAATT against Tcp11, -0.364; to GGAAAACUACUAAAAAGUCTT against Zfp938, -0.31.

GGAACAAGUUUGUGCUUUCTT against Cpd: the z-score was 0.728.

Regarding GGGUUUGAUUCAUCAAAAATT against Peli1, the z-score was 0.314. Regarding GGGAGCAACUGUGUCAAAUTT against Tspan10, the z-score is 1.06. For the sequence GGCUGGAAUCACUGAUAUUTT against Hddc3, the z-score is 0.527. The same measure for GGAGAAGGAACUGUGUGAGTT against Nfkbil1: -2.26 (active); for CCAUGAGUAUCAAGUCAAUTT against Septin9: 1.14.

Turning to GGACAUCUUUUCAAACGUGTT against Acap1, the z-score was -1.09.

Turning to GGAUUUAGCUAAGAGAGGGTT against Zmat3, the z-score is -0.125.

Turning to CCCAAAAGUUUUUACAGCUTT against Ttpa, the z-score is 0.0745. The same measure for GGCUCAAAGACUGAAUCCCTT against Recql4: 0.309. As for GGAAAUUGUCAGGUCCUACTT against Rad50, the z-score is 2.94 (active). The same measure for GCUGUUGUAACCAUAACAGTT against Ntsr1: 0.439; for CUUAGUGCUCUGGGAGCAGTT against Ms4a5: 0.487. To CCAUGAAAAACUUAGUGUGTT against Trim37 belongs 0.682. The same measure for GGUGACCACUUCAUGUCACTT against Tmem138: -1.28. For GGACUUACUGACAAGAAACTT against Pcdhgb8, the z-score is -0.52. The same measure for GGCUAGCAGGAUCAGCAUCTT against Rnf212: 0.617; for CCUAACCACUACCUUAUACTT against H2-DMa: 2.43 (active); for GGCUCAAGUAUGAGUCUCATT against Calhm2: 0.73. Consider GGAGAGAAUCAGAGAGAACTT against Akr1c18, for which the z-score was 0.276. The same measure for GGGUCAGAGUUUUUCCAUCTT against Otog: 2.72 (active).

As to GGUUAAAAGCCAUGUGUAATT against Pggt1b, the z-score was -0.151. The same measure for GGUGGAUGUUCGCAUGAUUTT against Ip6k1: -1.2; for CCUAUCAAACUGACUUCAUTT against Castor2: 0.309.
